Assay results taken from ChEMBL document CHEMBL1961873, “Compounds: GSK PKIS; Assays: Nanosyn kinase panel” (2012).
Values joined by “and” are separate entries in the source; they are usually repeats but may differ in a detail not shown here. Identical values can stand only once.

Tests used:
[1] = molecular target: Fibroblast growth factor receptor 4 (Homo sapiens) (UniProt P22455); details: at 1 µM;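 further: reported figure is the averaged percent inhibition of FGFR4, from the GSK PKIS kinase screening panel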
Chain of Fibroblast growth factor receptor 4 (Homo sapiens) (P22455 22-802 limits assumed): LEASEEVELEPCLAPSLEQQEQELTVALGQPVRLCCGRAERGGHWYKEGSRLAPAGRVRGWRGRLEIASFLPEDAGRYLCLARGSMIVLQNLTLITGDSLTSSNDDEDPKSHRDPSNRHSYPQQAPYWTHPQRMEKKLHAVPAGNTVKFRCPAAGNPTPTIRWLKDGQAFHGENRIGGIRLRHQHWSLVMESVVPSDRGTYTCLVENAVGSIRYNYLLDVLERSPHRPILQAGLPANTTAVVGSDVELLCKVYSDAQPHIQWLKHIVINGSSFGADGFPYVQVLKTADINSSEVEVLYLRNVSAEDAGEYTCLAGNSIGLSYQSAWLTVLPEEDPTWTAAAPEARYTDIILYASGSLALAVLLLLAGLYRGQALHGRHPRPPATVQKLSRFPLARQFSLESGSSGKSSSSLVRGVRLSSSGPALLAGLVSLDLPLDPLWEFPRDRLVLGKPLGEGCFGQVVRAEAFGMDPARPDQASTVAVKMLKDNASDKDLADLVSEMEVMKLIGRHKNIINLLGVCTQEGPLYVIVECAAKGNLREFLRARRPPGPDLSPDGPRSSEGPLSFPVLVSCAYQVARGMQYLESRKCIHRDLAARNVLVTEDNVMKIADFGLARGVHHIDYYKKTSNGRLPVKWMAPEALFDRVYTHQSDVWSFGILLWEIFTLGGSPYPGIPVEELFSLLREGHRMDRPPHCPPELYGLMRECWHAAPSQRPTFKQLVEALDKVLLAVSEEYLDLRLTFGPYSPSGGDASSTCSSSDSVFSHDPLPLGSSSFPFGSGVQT

[2] = molecular target: Tyrosine-protein kinase Fgr (Homo sapiens) (UniProt P09769); details: at 0.1 µM
Chain of Tyrosine-protein kinase Fgr (Homo sapiens) (P09769 2-529 limits assumed): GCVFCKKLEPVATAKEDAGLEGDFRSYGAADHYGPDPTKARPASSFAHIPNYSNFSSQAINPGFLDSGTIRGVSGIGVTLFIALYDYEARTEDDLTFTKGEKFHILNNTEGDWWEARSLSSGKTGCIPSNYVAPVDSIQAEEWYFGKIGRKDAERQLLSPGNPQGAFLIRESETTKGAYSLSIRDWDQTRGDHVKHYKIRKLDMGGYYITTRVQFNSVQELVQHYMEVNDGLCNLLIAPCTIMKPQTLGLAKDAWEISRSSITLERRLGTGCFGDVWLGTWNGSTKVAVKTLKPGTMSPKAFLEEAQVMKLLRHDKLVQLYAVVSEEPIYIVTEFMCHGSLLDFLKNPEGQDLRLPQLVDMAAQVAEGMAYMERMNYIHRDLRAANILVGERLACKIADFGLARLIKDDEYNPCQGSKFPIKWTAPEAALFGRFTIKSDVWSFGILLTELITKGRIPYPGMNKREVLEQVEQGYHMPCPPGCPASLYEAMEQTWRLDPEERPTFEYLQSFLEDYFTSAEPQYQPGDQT

[3] = molecular target: Tyrosine-protein kinase Fgr (Homo sapiens) (UniProt P09769); details: at 1 µM
[4] = molecular target: Vascular endothelial growth factor receptor 1 (Homo sapiens) (UniProt P17948); details: at 0.1 µM
Chain of Vascular endothelial growth factor receptor 1 (Homo sapiens) (P17948 whole entry): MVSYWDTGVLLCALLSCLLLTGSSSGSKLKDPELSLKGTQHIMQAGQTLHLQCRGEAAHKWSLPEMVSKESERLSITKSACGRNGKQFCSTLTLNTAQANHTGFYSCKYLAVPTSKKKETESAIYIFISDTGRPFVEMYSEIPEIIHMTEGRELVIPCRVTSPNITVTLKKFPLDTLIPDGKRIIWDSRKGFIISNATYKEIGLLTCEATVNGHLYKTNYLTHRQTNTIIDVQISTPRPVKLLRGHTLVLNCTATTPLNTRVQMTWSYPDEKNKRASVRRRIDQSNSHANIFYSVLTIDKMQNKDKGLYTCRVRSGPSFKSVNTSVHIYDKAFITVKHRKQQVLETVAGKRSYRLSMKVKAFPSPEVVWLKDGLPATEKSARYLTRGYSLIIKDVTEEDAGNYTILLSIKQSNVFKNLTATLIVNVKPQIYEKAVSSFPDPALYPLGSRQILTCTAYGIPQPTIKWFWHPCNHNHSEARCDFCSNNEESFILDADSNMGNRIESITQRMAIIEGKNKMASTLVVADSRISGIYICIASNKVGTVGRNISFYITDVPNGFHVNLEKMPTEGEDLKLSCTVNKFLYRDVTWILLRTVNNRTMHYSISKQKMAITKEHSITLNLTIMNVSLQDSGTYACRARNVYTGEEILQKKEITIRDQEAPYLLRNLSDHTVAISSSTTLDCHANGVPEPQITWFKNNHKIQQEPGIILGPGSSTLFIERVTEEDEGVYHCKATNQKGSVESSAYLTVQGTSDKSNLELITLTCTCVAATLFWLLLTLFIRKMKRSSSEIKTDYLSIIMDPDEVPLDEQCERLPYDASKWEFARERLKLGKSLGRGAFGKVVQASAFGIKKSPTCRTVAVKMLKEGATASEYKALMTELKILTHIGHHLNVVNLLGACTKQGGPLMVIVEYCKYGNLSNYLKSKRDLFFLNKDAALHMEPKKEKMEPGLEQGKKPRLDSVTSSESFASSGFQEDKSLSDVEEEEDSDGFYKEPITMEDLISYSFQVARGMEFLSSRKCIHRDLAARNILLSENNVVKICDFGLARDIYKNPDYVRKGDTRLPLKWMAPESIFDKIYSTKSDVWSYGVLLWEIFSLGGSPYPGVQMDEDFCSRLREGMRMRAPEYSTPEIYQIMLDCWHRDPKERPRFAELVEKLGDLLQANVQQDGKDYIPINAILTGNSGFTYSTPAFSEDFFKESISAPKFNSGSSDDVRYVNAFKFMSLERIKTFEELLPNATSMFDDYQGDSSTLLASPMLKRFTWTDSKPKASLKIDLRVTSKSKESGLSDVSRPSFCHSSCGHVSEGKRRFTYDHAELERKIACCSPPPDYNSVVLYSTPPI

[5] = molecular target: Vascular endothelial growth factor receptor 1 (Homo sapiens) (UniProt P17948); details: at 1 µM
[6] = molecular target: Receptor-type tyrosine-protein kinase FLT3 (Homo sapiens) (UniProt P36888); details: at 0.1 µM
[7] = molecular target: Receptor-type tyrosine-protein kinase FLT3 (Homo sapiens) (UniProt P36888); details: at 1 µM
[8] = test system: T1, Receptor-type tyrosine-protein kinase FLT3 (Homo sapiens), P36888 [D835Y]; details: at 0.1 µM
T1 sequence (whole entry): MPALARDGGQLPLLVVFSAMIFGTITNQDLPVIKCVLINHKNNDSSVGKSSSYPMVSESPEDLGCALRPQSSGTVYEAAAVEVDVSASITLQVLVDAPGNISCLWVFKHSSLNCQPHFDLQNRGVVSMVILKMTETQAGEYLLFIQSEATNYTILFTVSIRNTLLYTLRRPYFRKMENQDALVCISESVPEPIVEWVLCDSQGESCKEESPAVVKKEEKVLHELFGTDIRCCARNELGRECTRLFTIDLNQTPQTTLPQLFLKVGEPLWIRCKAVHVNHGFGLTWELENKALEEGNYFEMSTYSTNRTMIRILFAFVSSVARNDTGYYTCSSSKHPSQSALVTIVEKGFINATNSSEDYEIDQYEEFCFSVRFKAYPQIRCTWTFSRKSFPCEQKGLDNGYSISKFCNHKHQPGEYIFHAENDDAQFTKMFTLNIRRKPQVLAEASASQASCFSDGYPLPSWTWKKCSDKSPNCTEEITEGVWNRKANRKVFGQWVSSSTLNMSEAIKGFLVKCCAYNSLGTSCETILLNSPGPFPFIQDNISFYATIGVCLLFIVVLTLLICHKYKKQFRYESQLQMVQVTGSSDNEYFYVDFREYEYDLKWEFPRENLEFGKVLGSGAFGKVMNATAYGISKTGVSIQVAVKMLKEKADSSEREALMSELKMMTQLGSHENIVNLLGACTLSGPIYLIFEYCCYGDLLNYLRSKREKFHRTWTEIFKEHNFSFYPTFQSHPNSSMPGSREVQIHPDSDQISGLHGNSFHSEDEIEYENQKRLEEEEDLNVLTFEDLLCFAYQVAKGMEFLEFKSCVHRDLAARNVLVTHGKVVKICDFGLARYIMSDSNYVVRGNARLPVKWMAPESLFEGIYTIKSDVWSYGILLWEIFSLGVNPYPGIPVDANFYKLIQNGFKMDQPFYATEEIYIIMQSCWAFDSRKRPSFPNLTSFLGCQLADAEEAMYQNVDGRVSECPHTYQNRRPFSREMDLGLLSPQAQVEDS

[9] = molecular target: Non-receptor tyrosine-protein kinase TYK2 (Homo sapiens) (UniProt P29597); details: at 1 µM;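 further: values are mean percent inhibition of TYK2 kinase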
Chain of Non-receptor tyrosine-protein kinase TYK2 (Homo sapiens) (P29597 whole entry): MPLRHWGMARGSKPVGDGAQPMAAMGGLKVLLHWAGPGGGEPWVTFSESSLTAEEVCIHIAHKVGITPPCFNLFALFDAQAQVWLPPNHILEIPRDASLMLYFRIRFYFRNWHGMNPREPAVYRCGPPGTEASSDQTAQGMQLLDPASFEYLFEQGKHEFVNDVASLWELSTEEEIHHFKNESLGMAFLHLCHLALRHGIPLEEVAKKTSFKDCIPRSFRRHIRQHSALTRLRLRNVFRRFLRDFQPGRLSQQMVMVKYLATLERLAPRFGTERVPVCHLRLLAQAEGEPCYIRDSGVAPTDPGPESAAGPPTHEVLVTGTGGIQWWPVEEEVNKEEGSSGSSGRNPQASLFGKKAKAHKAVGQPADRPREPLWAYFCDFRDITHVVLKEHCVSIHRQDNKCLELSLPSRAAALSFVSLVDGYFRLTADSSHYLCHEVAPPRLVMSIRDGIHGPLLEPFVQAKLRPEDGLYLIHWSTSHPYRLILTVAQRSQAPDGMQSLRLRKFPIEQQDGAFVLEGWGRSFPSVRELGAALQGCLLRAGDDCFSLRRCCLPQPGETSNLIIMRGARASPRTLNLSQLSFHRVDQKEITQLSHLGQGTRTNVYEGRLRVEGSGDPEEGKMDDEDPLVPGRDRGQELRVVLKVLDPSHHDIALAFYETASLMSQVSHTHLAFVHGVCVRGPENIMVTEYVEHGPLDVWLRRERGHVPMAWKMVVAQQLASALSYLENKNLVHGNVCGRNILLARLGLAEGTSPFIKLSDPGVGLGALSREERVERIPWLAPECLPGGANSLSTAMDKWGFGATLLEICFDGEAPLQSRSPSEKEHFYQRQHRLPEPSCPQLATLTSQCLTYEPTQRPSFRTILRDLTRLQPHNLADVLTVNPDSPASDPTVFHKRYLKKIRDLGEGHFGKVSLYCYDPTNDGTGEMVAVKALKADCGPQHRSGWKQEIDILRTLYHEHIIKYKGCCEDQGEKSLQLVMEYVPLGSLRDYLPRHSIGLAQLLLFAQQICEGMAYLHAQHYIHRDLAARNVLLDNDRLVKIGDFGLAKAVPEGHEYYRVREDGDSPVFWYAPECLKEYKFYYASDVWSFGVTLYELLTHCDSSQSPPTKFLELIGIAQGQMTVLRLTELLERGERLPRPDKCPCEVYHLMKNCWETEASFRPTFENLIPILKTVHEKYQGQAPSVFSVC

[10] = molecular target: T2, Tyrosine-protein kinase receptor TYRO3 (Homo sapiens) (UniProt Q06418); details: at 0.1 µM;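 further: reported percentages are averaged inhibition values of TYRO3 kinase activity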
T2 sequence (whole entry): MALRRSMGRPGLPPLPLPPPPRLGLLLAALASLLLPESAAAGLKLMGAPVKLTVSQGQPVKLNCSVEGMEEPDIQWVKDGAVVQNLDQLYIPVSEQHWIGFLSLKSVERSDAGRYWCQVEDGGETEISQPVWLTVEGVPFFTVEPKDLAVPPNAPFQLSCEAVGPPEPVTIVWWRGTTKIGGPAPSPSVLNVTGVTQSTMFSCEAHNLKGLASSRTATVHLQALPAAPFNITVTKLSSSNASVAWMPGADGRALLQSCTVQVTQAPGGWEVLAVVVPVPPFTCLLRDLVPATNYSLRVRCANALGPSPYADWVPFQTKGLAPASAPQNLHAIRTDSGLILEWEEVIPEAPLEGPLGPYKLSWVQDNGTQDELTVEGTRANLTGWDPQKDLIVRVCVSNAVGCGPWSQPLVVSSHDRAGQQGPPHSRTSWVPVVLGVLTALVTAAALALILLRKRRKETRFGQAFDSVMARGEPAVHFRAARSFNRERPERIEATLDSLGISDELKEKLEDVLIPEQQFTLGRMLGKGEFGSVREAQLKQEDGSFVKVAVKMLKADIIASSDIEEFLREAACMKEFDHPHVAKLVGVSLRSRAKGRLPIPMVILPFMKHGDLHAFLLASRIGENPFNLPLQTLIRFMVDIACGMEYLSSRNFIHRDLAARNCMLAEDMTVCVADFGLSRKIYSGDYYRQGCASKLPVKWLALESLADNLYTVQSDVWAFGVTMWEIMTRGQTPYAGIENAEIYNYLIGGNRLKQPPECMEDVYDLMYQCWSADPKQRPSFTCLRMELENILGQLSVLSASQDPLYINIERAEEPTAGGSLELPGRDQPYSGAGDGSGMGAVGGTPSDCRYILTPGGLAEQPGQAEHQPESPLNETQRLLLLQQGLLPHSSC

Row | Compound | inhibition [1] | inhibition [2] | inhibition [3] | inhibition [4] | inhibition [5] | inhibition [6] | inhibition [7] | inhibition [8] | inhibition [9] | inhibition [10]
1 | CN1CCC(C(=O)Nc2n[nH]c3nc(-c4ccc(O)cc4)c(Br)cc23)CC1 | -2.79% and 2.44% | 4.74% and 1.32% | 4.79% and 3.79% | -0.55% and 2.25% | 1.75% and 2.84% | 1.75% and 4.1% | 5.59% and 2.93% | -2.26% and 1.33% | -0.92% and -0.98% | 2.21% and 0.67%
2 | O=C(O[C@H]1CN[C@H](C#Cc2cc3ncnc(Nc4ccc5c(cnn5Cc5ccccc5)c4)c3s2)C1)N1CCOCC1 | 0.38% | 2.54% | 11.2% | -2.71% | 0.04% | -2.76% | -3.41% | -5.14% | 1.01% | -0.42%
3 | CS(=O)(=O)Nc1ccc(-c2cc(-c3ccccc3)cc(C(N)=O)c2N)cc1 | 1.17% | -1.31% | 1.01% | 1.22% | 1.42% | 6% | 4.94% | -2.16% | -2.96% | 0.01%
4 | COC(=O)Nc1nc2ccc(Oc3ccc(NC(=O)Nc4cc(C(F)(F)F)ccc4F)cc3)cc2s1 | 3.25% | 1.85% | 9.94% | 36% | 78.1% | 11.2% | 47.1% | -0.17% | 1.02% | 6.26%
5 | Nc1nonc1-c1nc2cnccc2n1C1CC1 | 0.52% and -2.65% | 1.63% and 3.54% | 4.78% and 2.49% | 2.44% and 2.46% | 7.3% and 7.59% | -0.66% and 0.33% | 4.5% and 3.82% | 2.73% and -0.79% | -1.02% and -1.56% | 1.66% and 1.58%
6 | CS(=O)(=O)CCNCc1ccoc1-c1ccc2ncnc(Nc3ccc(OCc4ccccc4)cc3)c2c1 | 1.85% | 2.61% | 12.6% | 2.35% | -0.36% | 1.82% | 6.53% | -4.02% | 0.15% | 0.96%
7 | COc1c(C(N)=O)cc(-c2ccc(Cl)cc2)cc1-c1ccc(S(N)(=O)=O)cc1 | 2.25% | 0.21% | 2.86% | -0.38% | 2.07% | 1.63% | 3.25% | -1.44% | -6.53% | 2.09%
8 | CCOc1ccc2c(-c3ccnc(Nc4cc(OC)cc(C(F)(F)F)c4)n3)cnn2n1 | 3.56% | 1.32% | 9.11% | 1.04% | 5.65% | 2.11% | 15.1% | 2.53% | 1.53% | 1.46%
9 | Nc1nccc(-c2c(-c3ccc(F)cc3)ncn2C2CCNCC2)n1 | -0.1% and 1.64% | -0.15% and 1.9% | 4.65% and 8.7% | -0.52% and 1.63% | -0.59% and 2.14% | -1.21% and 1.71% | -2.93% and 1.86% | -8.75% and 1.68% | 2.68% and 1.47% | -2.12% and 1.7%
10 | O=C1Nc2ccccc2/C1=C1\CCc2cc(O)ccc21 | 3.99% | 2.44% | 15.4% | 12.7% | 25.7% | 40.7% | 85.5% | 27.1% | 6.88% | 4.69%
11 | COc1ccccc1-c1cc(/C=C2\C(=O)Nc3ncc(Br)cc32)cc(Br)c1O | 1.97% | 2.7% | 11.6% | 3.32% | 4.73% | 4.36% | 6.62% | -5.55% | -1.22% | 7.47%
12 | CCn1c(-c2nonc2N)nc2cncc(C(=O)NCCNC)c21 | 1.09% | 1.3% | 4.66% | 2.02% | 3.5% | 0.34% | 4.29% | -3.83% | -3.99% | 3.7%
13 | O=C(Nc1n[nH]c2nnc(-c3cccnc3)cc12)C1CC1 | -0.33% | 2.57% | 2.95% | 0.7% | 0.07% | -0.64% | 1.54% | 0.49% | 2.04% | -0.64%
14 | COc1cc(N2CCN(C(C)C)CC2)ccc1Nc1nc(Nc2cccc(F)c2C(=O)O)c2cc[nH]c2n1 | 3.72% | 4.76% | 4% | 1.38% | 1.96% | 0.4% | 10.3% | 0.23% | -2.8% | 2.73%
15 | c1cnn2ncc(-c3ccnc(NCCCN4CCOCC4)n3)c2c1 | 2.53% | 2.2% | 0.54% | 1.65% | 0.94% | 0.76% | 1.48% | 0.21% | -3.09% | 3.23%
16 | CCCNc1cccc(-n2ncc3c(N/N=C/c4ccncc4)ncnc32)c1 | 3.38% | 18.9% | 52% | 2.98% | 19.7% | 4.53% | 17.6% | 7.74% | 4.3% | 5.05%
